The text below walks through data of PubChem BioAssay AID1851 (National Center for Advancing Translational Sciences (NCATS), 2009).

SMILES strings stand for the structures. Among all 16,000 compounds or so, about 5,800 (36%) were called active. Inconclusive results (about 23%) are left out. Some of the results follow. A number with no mark means an inactive call. Calls follow the shape of the dose curve; as a rule, active = well fitted curve in the direction sought with a large enough effect; inconclusive = small, poorly fitted or top-dose-only effect, or effect the other way; inactive = no such curve, though single readings can be large or run the other way.
% is scaled to controls: 0 for no effect and ±100 for the full control effect.

For this test, the target named is Cytochrome P450 2C19 (Homo sapiens) (UniProt P33261). Briefly: Cytochrome panel assay with activity outcomes. To be noted: recombinant CYP, pro-luciferin dealkylation, luminescence, p450-cyp2c19; series mostly up to 57.1 µM; activity, negative = inhibition: at the top concentration.
Chain of Cytochrome P450 2C19 (Homo sapiens) (P33261 whole entry, looked up): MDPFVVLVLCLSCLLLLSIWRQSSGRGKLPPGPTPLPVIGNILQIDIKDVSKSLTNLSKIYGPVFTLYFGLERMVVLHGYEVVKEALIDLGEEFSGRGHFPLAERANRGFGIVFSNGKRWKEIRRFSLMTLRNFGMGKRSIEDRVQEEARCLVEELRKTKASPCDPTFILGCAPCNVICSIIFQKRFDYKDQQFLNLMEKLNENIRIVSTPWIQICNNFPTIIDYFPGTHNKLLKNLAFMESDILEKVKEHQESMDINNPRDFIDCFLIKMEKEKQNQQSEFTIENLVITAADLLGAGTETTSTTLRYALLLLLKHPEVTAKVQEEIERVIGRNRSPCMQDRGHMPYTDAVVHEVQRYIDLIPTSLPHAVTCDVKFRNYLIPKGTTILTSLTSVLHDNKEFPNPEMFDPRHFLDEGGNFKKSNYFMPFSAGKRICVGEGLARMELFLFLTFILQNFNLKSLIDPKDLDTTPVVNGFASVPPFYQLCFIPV
`CN(C)c1ccc(-c2nccc(NCc3cccs3)n2)cc1`: the AC50 (as a rule, the concentration at which the activity in the assay is half-maximal) is 15.8 µM (active).

Turning to `CCNc1ncc2nc(-c3ccc(Cl)cc3)c(=O)n(-c3ccccc3)c2n1`, the “activity, negative = inhibition” value was 1.02%.

Regarding `O=C1c2ccccc2C2=Nc3ccccc3SC(c3ccccc3F)C12` (stereo unspecified), the AC50 is 1.58 µM (active).

With `Cc1nc2cnc(N3CCN(C)CC3)nc2n(-c2ccccc2)c1=O`, the “activity, negative = inhibition” value was -19.9%.

As for `Cc1cccc(NC(=O)C2(c3ccc([N+](=O)[O-])cc3)CCCC2)c1`, the AC50 was 0.891 µM (active).

Consider `C=CCSc1nnc(NC(=O)COc2ccc3ccccc3c2)s1`, for which the AC50 is 2.24 µM (active).

Consider `COc1ccccc1C(=O)Nc1cc2c(ccc3ccccc32)oc1=O`, for which the “activity, negative = inhibition” value is 5.52%.

On to `COCC(=O)N1CCC2(CCCN(Cc3ccccc3OC)C2)CC1`, for which the “activity, negative = inhibition” value was 20.3%.

For `N#Cc1cccc(NC(=O)N2CCC3(CC2)CCN(C(=O)c2cccc(F)c2)CC3)c1`, the “activity, negative = inhibition” value was -25.9%.

For `CC(=O)SC[C@@H](Cc1ccccc1)C(=O)NCC(=O)OCc1ccccc1`, the AC50 is 0.126 µM (active).

Turning to `CCOC(=O)C1CCCN(C(=O)c2sc3nc(-c4ccc(OC)cc4)cn3c2C)C1` (stereo unspecified), the AC50 was 7.94 µM (active).

With `O=C(c1ccc2nc3ccc(Cl)cc3c(=O)n2c1)N1CCOCC1`, the “activity, negative = inhibition” value is -7.4%.

For the compound `CCc1sc(N(C(=O)Cc2ccccc2)c2cccc(F)c2)nc1-c1ccc(C)cc1`, the AC50 is 2.82 µM (active).

As to `CC1CCC(C(=O)O)([C@H](Br)C(=O)O)CC1` (stereo partly specified), the activity, negative = inhibition is -0.894% [at 11.4 µM].

`CC1=NN(c2ccccc2)C(=O)C1`: the “activity, negative = inhibition” value is 8.71%.

As for `C#CCCCO/N=C1/C[C@@H](O)[C@@H](O)[C@@H]2[C@@H]3C(=O)N(CCC(=O)OCC)C(=O)[C@H]3CC[C@H]12`, the “activity, negative = inhibition” value was 2.13% [at 11.4 µM].

Turning to `C/C=C\C[C@@H](C)[C@@H](O)[C@H]1C(=O)N[C@@H](CC)C(=O)N(C)CC(=O)N(C)[C@@H](CC(C)C)C(=O)N[C@@H](C(C)C)C(=O)N(C)[C@@H](CC(C)C)C(=O)N[C@@H](C)C(=O)N[C@H](C)C(=O)N(C)[C@@H](CC(C)C)C(=O)N(C)[C@@H](CC(C)C)C(=O)N(C)[C@@H](C(C)C)C(=O)N1C`, the “activity, negative = inhibition” value is -9.22%.

On to `Cn1c(=O)c(-c2ccc(F)cc2)nc2cnc(Oc3ccccc3)nc21`, for which the “activity, negative = inhibition” value was 30.5%.

In the case of `COc1ccc2[nH]cc(CCNc3ccnc(-c4cccc(NS(C)(=O)=O)c4)n3)c2c1`, the AC50 was 10 µM (active).

On to `CCN(CC)CCCNC(=O)CC1Sc2ccccc2NC1=O` (stereo unspecified), for which the “activity, negative = inhibition” value is -24.2%.

On to `COc1ccc(C[C@@H]2C(=O)N[C@H](C)C(=O)N(C)[C@@H]3Cc4ccc(cc4)Oc4cc(ccc4O)C[C@H](C(=O)N[C@@H](C)C(=O)N[C@H](C)C(=O)N2C)N(C)C3=O)cc1`, for which the activity, negative = inhibition was 1.07% [at 11.4 µM].

In the case of `COc1ccc(C(=O)COC(=O)c2ccc(NC(=O)c3ccccc3)cc2)cc1`, the “activity, negative = inhibition” value is -6.93%.

As to `O=C(CCNS(=O)(=O)c1cccs1)N1CCc2ccccc2C1`, the AC50 is 2.24 µM (active).

In the case of `CCOC(=O)C[C@@H](C(=O)OCC)[C@@H]1CCCCC1=O`, the “activity, negative = inhibition” value is -32.2% [at 11.4 µM].

Regarding `CN(C)C(=O)c1ccc(-c2ccc3ncnc(N4CCOCC4)c3c2)cc1`, the AC50 entry was “inactive”.

`Cc1cc(-c2n[nH]c(=S)o2)c(C)n1-c1ccccc1`: the “activity, negative = inhibition” value was -95.6%.

In the case of `Nc1ncnc2c1c(-c1ccc(Oc3ccccc3)cc1)cn2C1CCCC1`, the AC50 was 25.1 µM (active).

As to `CC(C)Oc1ccc2ccccc2c1C=O`, the AC50 is 10 µM (active).

With `CN(C)S(=O)(=O)Oc1cccc(C(=O)Nc2ccccc2Cl)c1`, the AC50 was 2.82 µM (active).

Regarding `O=C(Oc1ccccc1)N1CCC2(CCCN(c3ccc(-c4ccccc4)cc3)C2)CC1`, the “activity, negative = inhibition” value was 3%.

Regarding `CCOc1ccccc1Oc1coc2cc(OC)ccc2c1=O`, the AC50 is 2.82 µM (active).

For `Cn1c(=O)c(-c2ccc(Cl)cc2)nc2cnc(Nc3ccccc3)nc21`, the “activity, negative = inhibition” value is 6.65%.

On to `CC1(C)CC2(CC(c3cccs3)c3cc(Cl)c(O)cc3O2)NC(=S)N1` (stereo unspecified), for which the AC50 was 2.82 µM (active).

Regarding `COC(=O)[C@@]1(Cc2ccc(F)cc2)[C@H]2c3cc(C(=O)N4CCCC4)n(CCc4ccc(O)c(O)c4)c3C[C@H]2CN1C(=O)c1ccccc1`, the AC50 was 15.8 µM (active).

In the case of `CCn1c(SCC(=O)c2ccccc2)nnc1-c1cccs1`, the AC50 was 0.794 µM (active).

Take `CCOc1cc(C2NN=C(c3ccccc3)S2)ccc1OCc1ccccc1Cl` (stereo unspecified): the AC50 was 5.01 µM (active).

As to `COc1ccc(-c2cc3ccccc3n2CC(O)CNCCO)cc1` (stereo unspecified), the concentration at half-maximal activity (AC50) was 14.1 µM (active).

With `CCC(C)NC(=O)C1c2cc(OC)c(OC)cc2C(=O)N(C)C1c1cccs1` (stereo unspecified), the “activity, negative = inhibition” value is -15%.

Take `Cc1cc(C)c(C#N)c(SCS(=O)c2ccc(C(C)(C)C)cc2)n1` (stereo unspecified): the AC50 is 3.16 µM (active).

As for `Cc1c(C)n(C(=O)CN2CCC(C)CC2)c2ccccc12`, the half-maximal activity concentration (AC50) was 3.55 µM (active).

With `CN1CCN(c2ncc3ncc(=O)n(-c4ccccc4)c3n2)CC1`, the “activity, negative = inhibition” value was 23.5%.

For the compound `Oc1ccc(C2Nc3cccc4cccc(c34)N2)c(O)c1`, the half-maximal activity concentration (AC50) is 5.62 µM (active).

Take `Cn1c(N)c(C(=O)CSc2ccc3c(c2)OCCO3)c(=O)n(C)c1=O`: the AC50 was 5.62 µM (active).

Consider `COc1cc(OC)c2nc(C)c3c(c2c1)N(c1ccc(O)cc1)CC3`, for which the AC50 was 14.1 µM (active).

As for `CN(C)c1nc(N)c(C(=O)N=C(N)N)nc1Cl`, the “activity, negative = inhibition” value was -3.58%.

In the case of `Cc1ccc(-n2cnc(=O)c3cccnc32)cc1`, the “activity, negative = inhibition” value was -15.1%.
